# Values of other authors as cited in PubChem BioAssay AID977608.
# The whole screen tested about 4,300 compounds, of which about 4,300 (100%) were called active. The limit is not given here; nearly all actives have IC50 up to about 1400 µM. So high a share suggests a set chosen from earlier hits. This is one part of the list. Square brackets hold non-standard residues; d marks the D form. Peptide text beside a SMILES is read from it. * marks the point of attachment. 3Pal = N[C@@H](Cc1cccnc1)C(=O)O; hLeu = CC(C)CC[C@H](N)C(=O)O; β3hL = CC(C)C[C@H](N)CC(=O)O; X1 = CC(=O)[C@H](CC(=O)O)N*
# Experiment: protein-ligand inhibition affinities from structures – PDB-derived complexes (AID 977608)
compound,measurement,setting,value
O=C(Nc1nc2ccccc2s1)c1cccc2c1CN(c1nc(C(=O)O)c(CCCOc3ccc(-n4ncc5cncnc54)cc3)s1)CC2,IC50,"literature IC50, protein: Bcl-2-like protein 1 Bcl-xL, PDB entry 4tuh",100000 nM (active)
Cc1c(-c2c([C@H](OC(C)(C)C)C(=O)O)n(C)c(=O)c3ccccc23)cc(F)c2c1CCCO2,IC50,"literature IC50, protein: HIV-1 Integrase HIV-1 IN, PDB entry 4ojr",38 nM (active)
CCc1sc(-c2ccc(OC)c(OCCF)c2)nc1CSc1nc(N)cc(N)n1,IC50,"literature IC50, protein: Deoxycytidine kinase, Human dCK C4S-S74E mutant, PDB entry 4jlm",22.7 nM (active)
Cc1ccc(CN(C)c2cc(C)nc3ncnn23)cc1,IC50,"literature IC50, protein: Bromodomain-containing protein 4, PDB entry 4men",125000 nM (active)
C[N+](C)(C)CCCC(=O)O,IC50,"literature IC50, protein: human gamma-butyrobetaine hydroxylase, PDB entry 4c5w",3300 nM (active)
COc1cc(Nc2nccc(Nc3ccc4c(C)[nH]nc4c3)n2)cc(OC)c1OC,IC50,"literature IC50, protein: Bromodomain-containing protein 4 BRD4-1, PDB entry 4o78",4600 nM (active)
COc1cc(NC(=O)c2cccc3cccnc23)c(OC)cc1Cl,IC50,"literature IC50, protein: 3-OXOACYL-[ACYL-CARRIER-PROTEIN] REDUCTASE FABG, PDB entry 4bo1",50 nM (active)
CC(C)(C)OC(=O)NCc1cn([C@H]2C[C@@H](C(=O)N3CCC[C@H]3C=N)N(C(=O)CCCc3ccccc3)C2)nn1,IC50,"literature IC50, protein: PROLYL ENDOPEPTIDASE, PDB entry 4bcc",9 nM (active)
[N-]=[N+]=N[C@H]1C[C@@H](C(=O)N2CCC[C@H]2C=N)N(C(=O)CCCc2ccccc2)C1,IC50,"literature IC50, protein: PROLYL ENDOPEPTIDASE, PDB entry 4bcb",3 nM (active)
CC(C)C[C@H](NC(=O)[C@@H](Cc1ccc(CN)cc1)NC(=O)[C@H](Cc1ccccc1)N=[N+]=[N-])C(=O)N[C@H](CCS(C)(=O)=O)Cc1ccc(CN)cc1,IC50,"literature IC50, protein: yeast 20S proteasomes, PDB entry 4inu",0.55 nM (active)
Cc1c(O)cccc1C(=O)N[C@H](C(=O)N[C@@H](CO)C(=O)N[C@H](CCS(C)(=O)=O)Cc1ccc(CN)cc1)C(C)C,IC50,"literature IC50, protein: yeast 20S proteasomes, PDB entry 4int",1600 nM (active)
NC(=O)[C@H](CCCCNC(=O)[C@@H](Cc1ccc(C(=O)c2ccccc2)cc1)NC(=O)CCC1CCCCC1)NC(=O)/C=C/C(=O)O,IC50,"literature IC50, protein: Cysteine-free Human Insulin Degrading Enzyme, PDB entry 4lte",60 nM (active)
Nc1nc(Nc2ccc(S(N)(=O)=O)cc2)sc1C(O)c1ccccc1 (centres undefined),IC50,"literature IC50, protein: Cyclin-dependent kinase 2, PDB entry 3rak",130 nM (active)
COc1ccc(C(O)c2sc(Nc3ccc(S(N)(=O)=O)cc3)nc2N)cc1 (centres undefined),IC50,"literature IC50, protein: Cyclin-dependent kinase 2, PDB entry 3s1h",17000 nM (active)
COc1cccc(C(O)c2sc(Nc3ccccc3)nc2N)c1 (centres undefined),IC50,"literature IC50, protein: Cyclin-dependent kinase 2, PDB entry 3qts",3100 nM (active)
COc1cccc(C(O)c2sc(Nc3ccc(S(N)(=O)=O)cc3)nc2N)c1 (centres undefined),IC50,"literature IC50, protein: Cyclin-dependent kinase 2, PDB entry 3ral",100 nM (active)
Nc1nc(Nc2ccc(S(N)(=O)=O)cc2)sc1C(O)c1cccc([N+](=O)[O-])c1 (centres undefined),IC50,"literature IC50, protein: Cyclin-dependent kinase 2, PDB entry 3qtx",70 nM (active)
COc1ccc(Nc2nc(-c3cccc(C(=O)Nc4ccc(C(=O)O)cc4)c3)c[n+]3cc[nH]c23)cc1OC,IC50,"literature IC50, protein: Tyrosine-protein kinase SYK, PDB entry 4pv0",0.85 nM (active)
COc1ccc(Cc2nn3c([C@@H](CCCc4ccccc4)[C@@H](C)O)nc(C)c3c(=O)[nH]2)cc1OC,IC50,"literature IC50, protein: cGMP-dependent 3',5'-cyclic phosphodiesterase, PDB entry 4htx",4.7 nM (active)
CC(=O)N[C@@H](Cc1cccnc1)C(=O)N[C@@H](CC(=O)O)C(=O)N[C@H](CC(=O)N[C@@H](CCC(C)C)C(=O)N[C@@H](CC(=O)O)C(C)=O)CC(C)C (Ac-[3Pal]D[β3hL][hLeu]-X1),IC50,"literature IC50, protein: Caspase-3, PDB entry 4jje",23 nM (active)
same,IC50,"literature IC50, protein: Caspase-7, PDB entry 4jj8",730 nM (active)
same,IC50,"literature IC50, protein: Caspase-8, PDB entry 4jj7",400 nM (active)
CCOc1cc(C(C)(C)C)ccc1C1=N[C@@](C)(c2ccc(Cl)cc2)[C@@](C)(c2ccc(Cl)cc2)N1C(=O)N1CCN(CCCS(C)(=O)=O)CC1,IC50,"literature IC50, protein: E3 ubiquitin-protein ligase Mdm2 (I50L, P92H, L95I mutation), PDB entry 4ipf",18 nM (active)
CCC(C)(C)NC(=O)[C@@H](c1cccn1C)N(C(=O)Cn1nnc2ccccc21)c1ccc(NC(C)=O)cc1,IC50,"literature IC50, protein: 3C-like proteinase, PDB entry 4mds",6200 nM (active)
N#CNC(NCc1ccc(S(=O)(=O)c2cccc(OC(F)(F)F)c2)cc1)Nc1ccncc1 (centres undefined),IC50,"literature IC50, protein: Nicotinamide phosphoribosyltransferase, PDB entry 4lts",4.4 nM (active)
COc1cccc(-c2cc(C(F)(F)F)[nH]n2)c1,IC50,"literature IC50, protein: Phenylalanine--tRNA ligase, PDB entry 4p75",80000 nM (active)
CCC(=O)O[C@@H]1CC[C@@]2(C)[C@H](CC[C@@H]3[C@@H]2CC[C@]2(C)[C@@H]([C@H](C)CCC(=O)O)CC[C@@H]32)C1,IC50,"literature IC50, protein: vitamin D3 receptor ligand binding domain, PDB entry 3w5t",30000 nM (active)
CC1C=CC(C(=O)Nc2ccc(Oc3cc4cnn(C)c4cc3-c3cn[nH]c3)c(F)c2)C(=O)N1c1ccc(F)cc1 (centres undefined),IC50,"literature IC50, protein: Hepatocyte growth factor receptor, PDB entry 4eev",4.7 nM (active)
CC1=C(C(=O)N[C@H](C)C(=O)N[C@@H](Cc2c[nH]c3ccccc23)C(=O)N[C@@H](Cc2ccccc2)[C@@H](O)[C@H](C)CO)Cc2ccccc21,IC50,"literature IC50, protein: yCP, PDB entry 4qlt",2.5 nM (active)
CC1=C(C(=O)N[C@H](C)C(=O)N[C@@H](Cc2c[nH]c3ccccc23)C(=O)N[C@@H](CC2CCCCC2)[C@@H](O)[C@H](C)CO)Cc2ccccc21,IC50,"literature IC50, protein: yCP, PDB entry 4qlu",8.3 nM (active)
OC(Cc1cnc2ccccn12)([P+](O)(O)O)[P+](O)(O)O,IC50,"literature IC50, protein: human FARNESYL PYROPHOSPHATE SYNTHETASE, PDB entry 2vf6",3 nM (active)
CCC(=O)Nc1ccc(OC)c(Nc2ncc(Cl)c(-c3c[nH]c4ccccc34)n2)c1,IC50,"literature IC50, protein: Epidermal growth factor receptor, PDB entry 4li5",550 nM (active)
COc1ccc2c(c1OC)CN(C)c1c-2ccc2cc3c(cc12)OCO3,IC50,"literature IC50, protein: Chitinase A(W275G mutant), PDB entry 3as1",95000 nM (active)
c1ccc(-c2nc(-n3cnnc3)c3ccccc3n2)cc1,IC50,"literature IC50, protein: 3-OXOACYL-[ACYL-CARRIER-PROTEIN] REDUCTASE FABG, PDB entry 4bnu",20 nM (active)
Ac-NSNAIKN-NH2,IC50,"literature IC50, protein: Low-density lipoprotein receptor-related protein 6, PDB entry 3soq",27000 nM (active)
CC[C@H](C)[C@H](NC(=O)[C@H](CCC(=O)O)NC(=O)[C@H](C)NC(C)=O)C(=O)N[C@H](CO)CCCCN,IC50,"literature IC50, protein: Streptopain, PDB entry 4d8i",205 nM (active)
CCNC(=O)c1ccc(C(=O)NCCC2CCN(c3ncnc4cc(C(N)=O)sc34)CC2)s1,IC50,"literature IC50, protein: NAD-dependent protein deacetylase sirtuin-3, mitochondrial, PDB entry 4jsr",4 nM (active)
Nc1nc(NC2CCCCC2)sc1C(O)c1cccc([N+](=O)[O-])c1 (centres undefined),IC50,"literature IC50, protein: Cyclin-dependent kinase 2, PDB entry 3r9n",1400 nM (active)
Nc1nc(NC2CCCCC2)sc1C(O)c1ccc2ccccc2c1 (centres undefined),IC50,"literature IC50, protein: Cyclin-dependent kinase 2, PDB entry 3rah",12 nM (active)
